Measured values taken from PubChem BioAssay (Tox21).
Inconclusive results are not listed. Activity calls are given as the source filed them. Unless noted, calls follow the shape of the dose curve; as a rule, active = well fitted curve in the direction sought with a large enough effect in the repeat runs; inconclusive = weak or mixed curves; inactive = no such curve, though single readings can be large; an effect the other way counts as inactive or inconclusive.

Tests used:
[1] = qHTS assay for small molecules that induce genotoxicity in human embryonic kidney cells expressing luciferase-tagged ATAD5 (AID 651632); also: nearly all actives have a fitted effect of over 15% in size
Summary of the method: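 Luminescent reporter readout, HEK293T ATAD5-luc line: 16 hr drug exposure (37C, 5% CO2) followed by Amplite, 30 min RT.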

[2] = qHTS assay for small molecules that induce genotoxicity in human embryonic kidney cells expressing luciferase-tagged ATAD5 - cell viability (AID 651634; calls by dose curve; also: nearly all actives have a fitted effect of over 25% in size)
Summary of the method: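 Viability read: CellTiter-Fluor fluorescence, 30 min at 37C. Cells: HEK293T, luciferase-tagged ATAD5. Exposure: 15.5 hr, 37C, 5% CO2, compound or DMSO vehicle.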

[3] = qHTS assay for small molecule disruptors of the mitochondrial membrane potential - cell viability (AID 720634; calls by dose curve;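 also: human HepG2 liver cancer cells; series mostly up to about 83 µM; nearly all actives have a fitted effect of over 20% in size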)
Summary of the method: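 HepG2, 1 hr compound, 37 C. ATP luminescence via CellTiter-Glo, 30 min RT, same well as m-MPI.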

[4] = qHTS assay to test for compound auto fluorescence at 590 nm (red) in HepG2 cells (AID 720674)
Summary of the method: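 Compound auto-fluorescence is scored relative to Rose Bengal sodium, measured at 540/590 nm in live HepG2 cultures after 1 hr compound contact (37 C, 5% CO2).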

[5] = qHTS assay to test for compound auto fluorescence at 535 nm (green) in HepG2 cells (AID 720675)
[6] = qHTS assay to test for compound auto fluorescence at 590 nm (red) in HEK293 cells (AID 720679)
Summary of the method: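 Autofluorescence equivalency to Rose Bengal sodium, 540/590nm, in HEK293 cells exposed overnight to 23 nL compound per well.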

[7] = qHTS assay to test for compound auto fluorescence at 535 nm (green) in HEK293 cells (AID 720680)
[8] = qHTS assay to test for compound auto fluorescence at 460 nm (blue) in HEK293 cell free culture (AID 720681)
Summary of the method: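 Test compounds were pinned into cell-free culture medium (DMEM with 10% FBS) and fluorescence was read directly at Ex/Em 405/460 nm. Signals were expressed as fluorescence equivalents of triamterene, with DMSO vehicle as control.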

[9] = qHTS assay to test for compound auto fluorescence at 535 nm (green) in HEK293 cell free culture (AID 720682)
Summary of the method: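 DMEM + 10% FBS, cell-free; cpd or DMSO pinned in; Ex485/Em535 read; output as fluorescein-equivalent signal.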

[10] = qHTS assay to test for compound auto fluorescence at 590 nm (red) in HEK293 cell free culture (AID 720683)
Summary of the method: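 Tox21 10K library compounds were pinned into cell-free DMEM with 10% FBS and fluorescence was read at excitation 540 nm. Activity is expressed as Rose Bengal sodium equivalency.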

[11] = qHTS assay to test for compound auto fluorescence at 590 nm (red) in HepG2 cell free culture (AID 720684)
Summary of the method: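 Red fluorescence (540 nm excitation, 590 nm emission) was measured after compound transfer into cell-free MEM supplemented with 10% FBS. Values are equivalencies against Rose Bengal sodium.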

[12] = qHTS assay to test for compound auto fluorescence at 460 nm (blue) in HepG2 cell free culture (AID 720685)
Summary of the method: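 Compound (23 nL) or DMSO pinned into cell-free MEM with 10% FBS; blue fluorescence read at 405/460 nm excitation/emission, expressed as auto-fluorescence equivalency to triamterene.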

[13] = qHTS assay to test for compound auto fluorescence at 535 nm (green) in HepG2 cell free culture (AID 720686)
[14] = qHTS assay to test for compound auto fluorescence at 460 nm (blue) in HepG2 cells (AID 720687)
Summary of the method: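 Cells (2,000/well in MEM with 10% FBS) attached overnight at 37 C, then were exposed to compound or DMSO for 1 hr at 37 C, 5% CO2. Fluorescence read at Ex/Em 405/460 nm, expressed as triamterene-equivalent signal.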

[15] = biological target: Glucocorticoid receptor (Homo sapiens) (UniProt P04150); assay: qHTS assay to identify small molecule agonists of the glucocorticoid receptor (GR) signaling pathway (AID 720691; active = well fitted activation curve with a large enough effect in the signal ratio in the repeat runs, not every such curve was filed as active; the % refers to the signal ratio)
Sequence of Glucocorticoid receptor (Homo sapiens) (P04150 whole entry, looked up): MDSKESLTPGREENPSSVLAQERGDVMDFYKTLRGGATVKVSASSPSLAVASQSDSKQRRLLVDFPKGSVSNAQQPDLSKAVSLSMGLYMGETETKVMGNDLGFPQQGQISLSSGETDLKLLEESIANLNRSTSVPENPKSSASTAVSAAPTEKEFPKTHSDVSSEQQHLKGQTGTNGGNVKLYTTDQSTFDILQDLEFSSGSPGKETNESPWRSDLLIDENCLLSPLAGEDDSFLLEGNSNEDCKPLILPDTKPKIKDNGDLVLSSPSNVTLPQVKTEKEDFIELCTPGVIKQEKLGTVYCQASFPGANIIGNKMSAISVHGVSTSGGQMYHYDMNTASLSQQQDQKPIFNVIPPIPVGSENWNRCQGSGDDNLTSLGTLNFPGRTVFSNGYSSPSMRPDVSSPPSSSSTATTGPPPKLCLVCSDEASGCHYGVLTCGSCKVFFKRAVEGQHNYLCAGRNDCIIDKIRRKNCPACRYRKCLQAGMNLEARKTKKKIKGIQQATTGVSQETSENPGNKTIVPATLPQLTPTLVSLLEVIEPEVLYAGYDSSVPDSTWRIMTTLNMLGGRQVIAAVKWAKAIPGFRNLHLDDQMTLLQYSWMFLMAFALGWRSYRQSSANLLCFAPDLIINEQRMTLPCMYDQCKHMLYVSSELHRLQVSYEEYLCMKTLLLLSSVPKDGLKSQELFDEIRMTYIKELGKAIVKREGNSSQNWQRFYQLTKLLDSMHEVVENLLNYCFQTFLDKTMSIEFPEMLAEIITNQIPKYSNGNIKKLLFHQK
Summary of the method: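 qHTS in GR-bla HeLa cells: 4 h settling at 37 C/5% CO2, 18 h compound incubation at 37 C, 2 h LiveBLAzer B/G FRET substrate at room temperature, fluorescence intensity measured.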

[16] = biological target: Glucocorticoid receptor (Homo sapiens) (UniProt P04150); assay: qHTS assay to identify small molecule antagonists of the glucocorticoid receptor (GR) signaling pathway (AID 720692; active = well fitted inhibition curve with a large enough effect in the signal ratio in the repeat runs, not every such curve was filed as active; the % refers to the signal ratio)
Summary of the method: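 Inhibition of glucocorticoid signalling is measured in HeLa cells with a GRE-controlled beta-lactamase reporter; cells are co-treated with compound and 5 nM dexamethasone (final) for 18 h before FRET substrate readout.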

[17] = qHTS assay to identify small molecule antagonists of the glucocorticoid receptor (GR) signaling pathway - cell viability counter screen (AID 720693); also: nearly all actives have a fitted effect of over 55% in size
[18] = qHTS assay for identifying genotoxic compounds that show differential cytotoxicity against isogenic chicken DT40 cell lines with known DNA damage response pathways - Rev3 mutant cell line (AID 743014); also: nearly all actives have a fitted effect of over 55% in size
[19] = qHTS assay for identifying genotoxic compounds that show differential cytotoxicity against isogenic chicken DT40 cell lines with known DNA damage response pathways - Rad54/Ku70 mutant cell line (AID 743015); also: nearly all actives have a fitted effect of over 60% in size
[20] = qHTS assay to identify small molecule antagonists of the androgen receptor (AR) signaling pathway - cell viability counter screen (AID 743033; also: nearly all actives have a fitted effect of over 45% in size)
[21] = qHTS assay to identify small molecule antagonists of the androgen receptor (AR) signaling pathway using the MDA cell line - cell viability counter screen (AID 743041; also: nearly all actives have a fitted effect of over 45% in size)
Summary of the method: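 MDA-kb2 AR-luc human breast carcinoma cells (MMTV-luciferase, AR/GR responsive) were treated with compounds plus R1881 agonist for 16 h at 37 °C. Viability was read as CellTiter-Fluor fluorescence in the same wells as the reporter assay.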

[22] = qHTS assay to identify small molecule antagonists of the thyroid receptor (TR) signaling pathway - cell viability counter screen (AID 743064); also: nearly all actives have a fitted effect of over 50% in size
Summary of the method: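 Viability of T3-stimulated (1 nM final) GH3.TRE-Luc cells is measured by CellTiter-Fluor fluorescence after 23.5 h compound exposure at 37 °C plus 30 min reagent incubation.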

[23] = qHTS assay to identify small molecule antagonists of the thyroid receptor (TR) signaling pathway (AID 743065); also: series mostly up to about 70 µM; nearly all actives have a fitted effect of over 55% in size
Summary of the method: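 GH3.TRE-Luc rat pituitary cells carrying two TR response elements driving luciferase were plated for 4 h, given compound plus 1 nM T3 (final), and incubated 23.5 h at 37 C. ONE-Glo luminescence measured reporter inhibition; CellTiter-Fluor fluorescence tracked cytotoxicity.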

[24] = test system: thyroid hormone receptor (rat, GH3 cells); assay: qHTS assay to identify small molecule agonists of the thyroid receptor (TR) signaling pathway (AID 743066; calls by dose curve)
[25] = qHTS assay to identify small molecule antagonists of the estrogen receptor alpha (ER-alpha) signaling pathway - cell viability counter screen (AID 743074; calls by dose curve;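 also: HEK293 cells carrying ER-alpha-UAS-bla reporter stimulated with 17beta-estradiol; nearly all actives have a fitted effect of over 45% in size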)
[26] = biological target: Estrogen receptor (Homo sapiens) (UniProt P03372); assay: qHTS assay to identify small molecule agonists of the estrogen receptor alpha (ER-alpha) signaling pathway (AID 743075; calls by dose curve;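 also: HEK293 GripTite cells with ER-alpha and UAS-driven beta-lactamase reporter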)
Sequence of Estrogen receptor (Homo sapiens) (P03372 whole entry, looked up): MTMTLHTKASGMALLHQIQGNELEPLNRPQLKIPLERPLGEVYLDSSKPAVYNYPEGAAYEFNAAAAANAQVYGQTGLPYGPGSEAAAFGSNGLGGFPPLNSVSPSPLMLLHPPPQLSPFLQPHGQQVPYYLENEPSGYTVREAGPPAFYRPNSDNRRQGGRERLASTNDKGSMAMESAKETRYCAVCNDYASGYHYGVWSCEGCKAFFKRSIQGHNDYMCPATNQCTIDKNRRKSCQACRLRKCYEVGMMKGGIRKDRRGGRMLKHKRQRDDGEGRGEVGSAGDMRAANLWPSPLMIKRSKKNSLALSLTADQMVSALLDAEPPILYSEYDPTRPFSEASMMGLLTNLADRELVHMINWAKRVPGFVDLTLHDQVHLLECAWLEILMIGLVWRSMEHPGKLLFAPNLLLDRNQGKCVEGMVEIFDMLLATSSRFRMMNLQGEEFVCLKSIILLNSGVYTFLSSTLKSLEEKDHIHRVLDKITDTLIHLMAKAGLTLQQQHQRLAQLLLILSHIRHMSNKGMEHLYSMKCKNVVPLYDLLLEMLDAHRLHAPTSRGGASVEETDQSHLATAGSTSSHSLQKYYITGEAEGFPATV

[27] = biological target: Estrogen receptor (Homo sapiens) (UniProt P03372); assay: qHTS assay to identify small molecule agonists of the estrogen receptor alpha (ER-alpha) signaling pathway using the BG1 cell line (AID 743079); also: nearly all actives have a fitted effect of over 20% in size
[28] = qHTS assay to identify small molecule antagonists of the estrogen receptor alpha (ER-alpha) signaling pathway using the BG1 cell line (AID 743080; calls by dose curve;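 also: BG1 cells stimulated with 17beta-estradiol alongside compound; series mostly up to about 70 µM; nearly all actives have a fitted effect of over 25% in size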)
Summary of the method: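 Endogenous full-length ER-alpha in BG1-Luc-4E2 cells drives a stably integrated 4×ERE luciferase gene; compounds were tested against 17beta-estradiol over 21.5 h, with luminescence and multiplexed viability fluorescence recorded.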

[29] = qHTS assay to identify small molecule antagonists of the estrogen receptor alpha (ER-alpha) signaling pathway using the BG1 cell line - cell viability counter screen (AID 743081);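 also: compound given together with 17beta-estradiol as the ER stimulus; series mostly up to about 70 µM; nearly all actives have a fitted effect of over 45% in size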
[30] = biological target: Aromatase (Homo sapiens) (UniProt P11511); assay: qHTS assay to identify aromatase inhibitors (AID 743083); also: series mostly up to about 70 µM; nearly all actives have a fitted effect of over 55% in size
Sequence of Aromatase (Homo sapiens) (P11511 whole entry, looked up): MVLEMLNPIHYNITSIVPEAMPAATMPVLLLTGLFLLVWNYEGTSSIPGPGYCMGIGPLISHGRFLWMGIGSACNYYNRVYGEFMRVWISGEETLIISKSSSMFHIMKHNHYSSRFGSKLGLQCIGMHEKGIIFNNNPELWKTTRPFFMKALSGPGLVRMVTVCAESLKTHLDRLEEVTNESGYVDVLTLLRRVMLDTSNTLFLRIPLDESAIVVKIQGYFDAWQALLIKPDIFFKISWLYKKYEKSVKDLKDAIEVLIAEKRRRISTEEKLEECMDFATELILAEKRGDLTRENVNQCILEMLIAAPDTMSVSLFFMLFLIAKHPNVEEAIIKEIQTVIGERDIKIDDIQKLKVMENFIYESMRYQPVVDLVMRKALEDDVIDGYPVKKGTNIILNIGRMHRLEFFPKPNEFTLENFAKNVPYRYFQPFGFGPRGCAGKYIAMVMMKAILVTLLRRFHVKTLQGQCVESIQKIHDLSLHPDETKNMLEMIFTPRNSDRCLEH

[31] = qHTS assay to identify aromatase inhibitors - cell viability counter screen (AID 743084)
[32] = biological target: Peroxisome proliferator-activated receptor gamma (Homo sapiens) (UniProt P37231); assay: qHTS assay to identify small molecule agonists of the peroxisome proliferator-activated receptor gamma (PPARg) signaling pathway (AID 743094; active = well fitted activation curve with a large enough effect in the signal ratio in the repeat runs, not every such curve was filed as active; the % refers to the signal ratio)
Sequence of Peroxisome proliferator-activated receptor gamma (Homo sapiens) (P37231 whole entry, looked up): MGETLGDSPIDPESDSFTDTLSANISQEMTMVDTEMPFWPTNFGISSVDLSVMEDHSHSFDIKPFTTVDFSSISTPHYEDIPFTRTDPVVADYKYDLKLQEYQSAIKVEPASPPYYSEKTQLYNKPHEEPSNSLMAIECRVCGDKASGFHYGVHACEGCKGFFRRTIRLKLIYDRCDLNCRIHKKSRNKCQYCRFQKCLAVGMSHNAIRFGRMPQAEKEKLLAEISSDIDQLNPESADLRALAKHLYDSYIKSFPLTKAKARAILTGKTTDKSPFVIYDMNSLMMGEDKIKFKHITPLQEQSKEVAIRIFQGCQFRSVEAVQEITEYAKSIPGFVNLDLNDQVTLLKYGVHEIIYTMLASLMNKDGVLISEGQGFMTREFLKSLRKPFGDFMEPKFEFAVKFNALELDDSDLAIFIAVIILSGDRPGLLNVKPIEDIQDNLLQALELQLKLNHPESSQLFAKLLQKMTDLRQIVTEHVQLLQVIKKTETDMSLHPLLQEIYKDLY
Summary of the method: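 Compounds dissolved in DMSO were added to PPARg UAS-bla HEK293H cells for 17 h at 37C, and reporter expression was quantified by fluorescence intensity after 1 h with LiveBLAzer B/G FRET substrate.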

[33] = qHTS assay to identify small molecule antagonists of the estrogen receptor alpha (ER-alpha) signaling pathway using the BG1 cell line in the presence of 0.1 nM 17-beta-estradiol - cell viability counter screen (AID 1259241); also: nearly all actives have a fitted effect of over 40% in size
Summary of the method: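 Following 5 days in phenol red-free medium with charcoal-stripped serum, VM7Luc4E2 cells received test compounds alongside 0.1 nM 17beta-estradiol (final) at 37C for 22 hr. Live cells were then quantified via protease-substrate fluorescence.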

[34] = qHTS assay to identify small molecule antagonists of the androgen receptor (AR) signaling pathway using the MDA cell line in the presence of 0.5 nM R1881 - cell viability counter screen (AID 1259242); also: nearly all actives have a fitted effect of over 45% in size
Summary of the method: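 Viability of MDA-kb2 cells was multiplexed with the luciferase AR readout; after 16 hr with compounds and R1881 at 0.5 nM final, CellTiter-Fluor fluorescence was recorded.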

[35] = biological target: Estrogen receptor (Homo sapiens) (UniProt P03372); assay: qHTS assay to identify small molecule antagonists of the estrogen receptor alpha (ER-alpha) signaling pathway using the BG1 cell line in the presence of 0.1 nM 17-beta-estradiol (AID 1259244); also: nearly all actives have a fitted effect of over 50% in size
Summary of the method: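 Estradiol at 0.1 nM (final) stimulates the endogenous ER-alpha of VM7Luc4E2 cells carrying an ERE-driven luciferase; compounds are co-incubated 22 h at 37C and luciferase output quantified by luminescence.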

[36] = biological target: Estrogen receptor (Homo sapiens) (UniProt P03372); assay: qHTS assay to identify small molecule agonists of the estrogen receptor alpha (ER-alpha) signaling pathway in the presence of an antagonist (AID 1259383; calls by dose curve; also: top concentration of the series differs between compounds; nearly all actives have a fitted effect of over 15% in size)
Summary of the method: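 Stably transfected VM7Luc4E2 reporter cells, kept 5 days in charcoal-stripped serum, received ICI-182,780 at 10.0nM final before compound addition. Following 22hr incubation at 37C and 5% CO2, luciferase signal was read by luminescence.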

[37] = biological target: Nuclear receptor subfamily 1 group I member 2 (Homo sapiens) (UniProt O75469); assay: Human pregnane X receptor (PXR) small molecule agonists, qHTS assay (AID 1346982); also: nearly all actives have a fitted effect of over 35% in size
Sequence of Nuclear receptor subfamily 1 group I member 2 (Homo sapiens) (O75469 whole entry, looked up): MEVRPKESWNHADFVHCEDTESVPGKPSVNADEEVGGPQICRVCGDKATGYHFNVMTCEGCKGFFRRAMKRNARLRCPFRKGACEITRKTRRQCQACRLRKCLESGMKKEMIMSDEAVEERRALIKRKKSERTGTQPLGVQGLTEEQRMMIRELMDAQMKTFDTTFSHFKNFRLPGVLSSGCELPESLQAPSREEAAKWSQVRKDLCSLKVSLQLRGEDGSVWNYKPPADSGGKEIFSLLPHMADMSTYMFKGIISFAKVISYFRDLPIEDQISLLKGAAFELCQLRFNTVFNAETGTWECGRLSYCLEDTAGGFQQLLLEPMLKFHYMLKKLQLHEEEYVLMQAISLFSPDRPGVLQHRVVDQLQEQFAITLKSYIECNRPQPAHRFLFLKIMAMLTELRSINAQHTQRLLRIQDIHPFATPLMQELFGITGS
Summary of the method: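 Compound-induced hPXR transactivation of a CYP3A4 luciferase reporter was scored in HepG2 PXR-Luc cells over 24 hr at 37 C, 5% CO2, by luminescence.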

[38] = biological target: Acetylcholinesterase (Homo sapiens) (UniProt P22303); assay: Acetylcholinesterase (AChE) small molecule antagonists: colormetric cell-based qHTS assay (AID 1347395; calls by dose curve; also: nearly all actives have a fitted effect of over 30% in size)
Sequence of Acetylcholinesterase (Homo sapiens) (P22303 whole entry, looked up): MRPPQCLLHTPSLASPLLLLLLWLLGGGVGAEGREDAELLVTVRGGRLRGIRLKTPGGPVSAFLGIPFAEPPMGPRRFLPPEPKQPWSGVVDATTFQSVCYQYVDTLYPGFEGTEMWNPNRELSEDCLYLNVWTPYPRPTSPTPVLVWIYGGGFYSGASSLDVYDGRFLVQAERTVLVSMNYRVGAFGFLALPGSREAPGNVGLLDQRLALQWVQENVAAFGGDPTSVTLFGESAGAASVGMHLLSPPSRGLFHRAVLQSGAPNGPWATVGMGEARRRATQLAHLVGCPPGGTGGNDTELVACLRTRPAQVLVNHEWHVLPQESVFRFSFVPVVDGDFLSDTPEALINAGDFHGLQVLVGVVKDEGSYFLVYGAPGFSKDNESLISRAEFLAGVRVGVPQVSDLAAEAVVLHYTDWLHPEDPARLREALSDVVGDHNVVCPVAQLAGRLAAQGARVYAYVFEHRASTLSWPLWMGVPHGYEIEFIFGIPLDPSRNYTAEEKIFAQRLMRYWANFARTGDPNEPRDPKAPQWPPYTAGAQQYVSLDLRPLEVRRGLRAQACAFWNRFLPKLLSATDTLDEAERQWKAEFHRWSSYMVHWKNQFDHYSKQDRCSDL
Summary of the method: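 Homogeneous whole-cell format. SH-SY5Y cells seeded overnight, dosed with compound (30 min, 37 C, 5% CO2), then given DTNB/acetylthiocholine cocktail for 90 min at 37 C; colorimetric signal.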

[39] = biological target: Acetylcholinesterase (Homo sapiens) (UniProt P22303); assay: Acetylcholinesterase (AChE) small molecule antagonists: enzyme-based qHTS assay (AID 1347397; calls by dose curve; also: nearly all actives have a fitted effect of over 55% in size); details: Potency: AChE enzyme activity inhibition; outcome: AChE enzyme activity inhibition
Summary of the method: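 Recombinant human AChE, dispensed at 50 mU/mL, was preincubated with Tox21 10K compounds or DMSO vehicle for 30 min at room temperature. DTNB plus acetylthiocholine was then added, and thiocholine was measured colorimetrically after a further 10 min.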

[40] = biological target: Acetylcholinesterase (Homo sapiens) (UniProt P22303); assay: Acetylcholinesterase (AChE) small molecule antagonists: fluorescence cell-based qHTS assay (AID 1347398; calls by dose curve; also: nearly all actives have a fitted effect of over 50% in size); details: Potency: AChE activity; outcome: AChE activity
Summary of the method: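 Human SH-SY5Y cells were plated overnight at 37 C, exposed to compound for 30 min at 37 C, 5% CO2, then given acetylthiocholine plus Thiolite Green for 40 min at room temperature; thiocholine fluorescence (Ex/Em 490/520 nm) reports endogenous AChE activity.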

[41] = biological target: Acetylcholinesterase (Homo sapiens) (UniProt P22303); assay: Acetylcholinesterase (AChE) small molecule antagonists: enzyme-based qHTS assay with human liver microsomes (AID 1347399; calls by dose curve; also: nearly all actives have a fitted effect of over 60% in size); details: Potency: qHTS inhibition; outcome: qHTS inhibition
Summary of the method: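 Recombinant human AChE (50 mU/mL in the enzyme mix) and human liver microsomes (0.25 mg/mL final) were preincubated with compound and NADPH (0.25 mg/mL final) for 30 min at 37 C. Acetylthiocholine/DTNB was then added; thiocholine was read colorimetrically after 10 min at room temperature.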

Measured: Potency

c1ccccc1
inactive: all assays above
